Source: PubChem BioAssay (NCI)
About 83,000 compounds went through this panel and 20% of them were active in at least one assay; those are over-represented in the sample as a whole.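 Cell lines were cultured in 96-well plates, exposed to a single compound concentration, and assessed for percent growth 48 hours later.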 Values without a mark were called inactive. The source made the active and inactive calls. Rule for the calls: active = growth percent below 10; inactive = the rest.

Tests used:
Test in all cases: NCI-60 one-dose screen, 48 h (100 = growth as untreated, 0 = no growth, -100 = all killed)
Settings in all cases: 10 µM unless noted
NCI-H23 lung = system: NCI-H23 lung
NCI-H322M lung = system: NCI-H322M lung
HOP-62 NSCLC = system: HOP-62 NSCLC
NCI-H460 lung = system: NCI-H460 lung
HOP-92 NSCLC = system: HOP-92 NSCLC
NCI-H522 lung = system: NCI-H522 lung
A549/ATCC NSCLC = system: A549/ATCC NSCLC
786-0 renal = system: 786-0 renal
COLO 205 colon = system: COLO 205 colon
DU-145 prostate = system: DU-145 prostate
K-562 leukemia = system: K-562 leukemia
MALME-3M melanoma = system: MALME-3M melanoma
MDA-MB-231 breast = system: MDA-MB-231 breast
RXF 393 renal = system: RXF 393 renal
SF-268 CNS = system: SF-268 CNS
SF-295 CNS = system: SF-295 CNS
SF-539 CNS = system: SF-539 CNS
UACC-257 melanoma = system: UACC-257 melanoma
M14 melanoma = system: M14 melanoma
HCT-15 colon = system: HCT-15 colon

Structure (SMILES)	growth (NCI-H23 lung)	growth (NCI-H322M lung)	growth (HOP-62 NSCLC)	growth (NCI-H460 lung)	growth (HOP-92 NSCLC)	growth (NCI-H522 lung)	growth (A549/ATCC NSCLC)	growth (786-0 renal)	growth (COLO 205 colon)	growth (DU-145 prostate) [%]	growth (K-562 leukemia)	growth (MALME-3M melanoma)	growth (MDA-MB-231 breast)	growth (RXF 393 renal)	growth (SF-268 CNS) [%]	growth (SF-295 CNS)	growth (SF-539 CNS)	growth (UACC-257 melanoma)	growth (M14 melanoma)	growth (HCT-15 colon)
Cc1nc(Nc2cn[nH]c2C(=O)Nc2ccc(CN3CCN(C)CC3)cc2)c2ccsc2n1	95.5%	88.1%	107%	109%	90.6%	72%	66.9%	65.1%	94.1%	102	72.2%	132%	82.4%	61.7%	88.2	118%	78.4%	98.3%	98.9%	81%
O=NN(Cc1cccnc1)C(=O)NC1CCCCC1	111%	106%	107%	109%	82.3%	90.5%	93.9%	108%	111%	116	101%	102%	127%	102%	106	80.7%	96.2%	92.5%	107%	108%
CC/C(=C(\CC)c1ccc(OCC[N+](C)(C)C)cc1)c1ccc(OC)cc1	56.7%	99.3%	62.4%	40.1%	45.3%	32.7%	53%	91.1%	6.92% (active)	94.9	30.4%	68.3%	71.9%	29%	61.2	76.2%	59.9%	39%	58.1%	97.6%
O=c1oc2ccc(I)cc2c(=O)n1-c1ccc(Cl)cc1F	-9.99% (active)	5.32% (active)	-3.85% (active)	3.56% (active)	-6.61% (active)	-17.1% (active)	6.01% (active)	8.94% (active)	52.1%	19.5	4.68% (active)	-21.2% (active)	-12.6% (active)	4.98% (active)	12	-48.1% (active)	7.99% (active)	-15.1% (active)	9.12% (active)	2.13% (active)
S=C1CCCC(=S)N1	101%	107%	88%	106%	105%	96.6%	98.3%	107%	115%	111	104%	106%	113%	104%	99.1	104%	100%	94.6%	105%	101%
O=C(c1nc2ccccc2[nH]1)C1C(c2cccc([N+](=O)[O-])c2)C2CC3CCCCC3N2[C@@]12C(=O)Nc1cc(Cl)ccc12 (stereo not given in full)	37.3%	42.2%	48.1%	9.08% (active)	16.9%	52.4%	17.8%	25.6%	12.6%	27	24.2%	29.3%	18.6%	-52.5% (active)	39.9	24.8%	48.4%	43.5%	21.5%	20.9%
O=C(c1nc2ccccc2[nH]1)C1[C@@H](c2cccc(O)c2)C2CC3CCCCC3N2[C@@]12C(=O)Nc1cc(Cl)ccc12 (stereo not given in full)	48.6%	61.6%	60.3%	13.1%	55%	51.9%	27.2%	35.2%	63.5%	43.7	21.5%	32.1%	34.7%	1.99% (active)	49.5	37.2%	48.7%	48.9%	29.2%	40.7%
O=C1NC(=S)NC(=O)C1=Cc1cn(Cc2cn(Cc3cccc4ccccc34)nn2)c2ccccc12	88%	93.7%	94.9%	89.4%	102%	97.2%	106%	115%	114%	105	121%	86.5%	87.6%	84.6%	95.4	98.4%	96.3%	103%	95%	100%
